B1: ENSMUSG00000022095.20|Fam160b2 (ssRNA)
RNA: GGGAGUUCUACAGUCCGACGAUCGCUUCGAUAUCCGCAUGCUAGGUGGGGGAAGAUUCCUGCCUGUGUACUUCUGCCCACGGGCAGUCUCCUGCCUGGCCAUGCUGCCACUCUGUCCUCCAUGCCGGGGACUUCAGCUGCAGGACACCUCACCUGUUGACCCCACGAGCUGAGGUUUCAAGGAGGUGCUGGCUCCUAAGGCAGUGGUAUUCUUGGAGCCUUUUAGAGGAGCUAGAGGAUGGCCAGUGAGCGCCUAGAUGCUGCCCUGCAUGUGUUGCGUGACUAUCUCUGCUAUAUUGUGACCCUCUUGCGGUCGCACUAGUGUGGAAUUCUCGGGUGUCAAGG
B2: ENSMUSG00000058297.107|Spock2|69:74 (ssRNA)
RNA: GGGAGUUCUACAGUCCGACGAUCGCUUCGAUAUCCGCAUGCUAUGAGGCAGGACCUGUACACACAGCAAGGCUUACUAUCCGUCUCCUGACAUCCGAAGAGCUCGUCGCAGCACACACUAAUGGCCCUUGGGCUGCACGUGGUUAAGCAUAGCUGUCUCUGUGGCCCAACACAAAGAGGUAAACUUACUUAAAACACAGGGGUUUUGUUGCUGUUUGUUUUUUGUUAGUUUGUUUGUUGAUAAUUGGAUUGAGGAGUUAAUCCUCUGUCACAAUGUCAAAAGCAUGGACAUCCCUGAUAGAUUCUCUUGCGGUCGCACUAGUGUGGAAUUCUCGGGUGUCAAGG
B3: ENSMUSG00000061578.1365|Ksr2|224:228 (ssRNA)
RNA: GGGAGUUCUACAGUCCGACGAUCGCUUCGAUAUCCGCAUGCUACAGGACAGCCCAGCUUCCCACUCCAGACAUGUUGUUCUUACAUCUCUGACCCAGUGAUCUUUCUAGGGGUCUGUCACAUGUCCCAACAGGUGGACAGCUCUCCAAGUCACCAACCUGAGGAAAAUAUCCCUCCUUGUAAAAAGGCUUUCUCUUUGUAAAUGAUUCUGUUGCCUUUUUCUAAACACAAAGUAUAUAUACCUAUAAAUGCUAUAUAUAUUAUAUAACACAAUAUACAUAAAGACUACUUCUUGUACAGCCCUCUCUUGCGGUCGCACUAGUGUGGAAUUCUCGGGUGUCAAGG
B4: ENSMUSG00000004113.365|Cacna1b (ssRNA)
RNA: GGGAGUUCUACAGUCCGACGAUCGCUUCGAUAUCCGCAUGCUAUAUACAAAGGCACAAUACCCUGAAACUUUAACAGAGUAUUUUAUUCCAGUAGGGUAAAAUUAAACGGGACUCUUGGACUGCGCAUGUGACUGCACCCACGUUGCAACAGAGAAGGAUGUGCAUUUUGAUACUGAUGUUCUGUCUCUGUUCCAGCCCCAGCCCCCUUUUCUCUUGAGUGUUGAAUGUAUACAUUCUGUGUGGAACUACAGCUGCCUCAGACAAUCCUGGGUUGGGAAUCAUCUUUAUCCCACAUCAACAUACUCUUGCGGUCGCACUAGUGUGGAAUUCUCGGGUGUCAAGG
B5: ENSMUSG00000058297.177|Spock2 (ssRNA)
RNA: GGGAGUUCUACAGUCCGACGAUCGCUUCGAUAUCCGCAUGCUAUGUCAUCAUAUAGCUGAGAUUUGGAGUAGCCUGCUAUGAGGGCUUGCAGUUGCACUCUCUGUUCCCUGGCGAGGGUCCCCCUUGUCCCAAGGAGCAGAGGACCAGCAAGCAGCCCGUGUCUGCUCACCUUCUCCCUGACCCUCUAGGAAAUGGUUCCCUCUUGCCCCGACCAAUAGAAGGGCGUGUCCCCGAGACCCUUGUGAGGAACCACGGGGAGCUGUGACUUCCUGUGCCCAGAAGGUCCUGGAGGAGAGGCCCCACUCUUGCGGUCGCACUAGUGUGGAAUUCUCGGGUGUCAAGG
B6: ENSMUSG00000058297.112|Spock2|39:44 (ssRNA)
RNA: GGGAGUUCUACAGUCCGACGAUCGCUUCGAUAUCCGCAUGCUAUACUAUCCGUCUCCUGACAUCCGAAGAGCUCGUCGCAGCACACACUAAUGGCCCUUGGGCUGCACGUGGUUAAGCAUAGCUGUCUCUGUGGCCCAACACAAAGAGGUAAACUUACUUAAAACACAGGGGUUUUGUUGCUGUUUGUUUUUUGUUAGUUUGUUUGUUGAUAAUUGGAUUGAGGAGUUAAUCCUCUGUCACAAUGUCAAAAGCAUGGACAUCCCUGAUAGAUUAUCUCUCAACCUAGUCCCGAGUAACCAGAGCUCUUGCGGUCGCACUAGUGUGGAAUUCUCGGGUGUCAAGG
B7: ENSMUSG00000022095.12|Fam160b2|69:73 (ssRNA)
RNA: GGGAGUUCUACAGUCCGACGAUCGCUUCGAUAUCCGCAUGCUAAACUUCUCUCCACCUCCAGAAGGGCAAGUCUGAGCCAGGAGCAUGACGGGUGGGGGAAGAUUCCUGCCACACAACUUCUGCCCACGGGCAGUCUCCUGCCUGGCCAUGCUGCCACUCUGUCCUCCAUGCCGGGGACUUCAGCUGCAGGACACCUCACCUGUUGACCCCACGAGCUGAGGUUUCAAGGAGGUGCUGGCUCCUAAGGCAGUGGUAUUCUUGGAGCCUUUUAGAGGAGCUAGAGGAUGGCCAGUGAGCGCCUACUCUUGCGGUCGCACUAGUGUGGAAUUCUCGGGUGUCAAGG
B8: ENSMUSG00000028439.123|Fam219a|54:58 (ssRNA)
RNA: GGGAGUUCUACAGUCCGACGAUCGCUUCGAUAUCCGCAUGCUACUGAGGGUUGGGAAGGUAAGAUGGGCCUUAGAGAGAAGCCAGGUUUGGGGAUGCAUACACCUGUUCUCACCGGUCUCUAACCAGUGCAUCUGUCUCUCUGCCUCAUCCCCACACCGCCCUGCCACCCCCAGUCUUCUGUCUAUUGGUUCCAGGCUGGAAGCAAGAGAUAAGGCUGGCCUCCUGUGCCCCAUUGCCAUUUCACCCUAGCUCAAAGUCCAGGAGCCAGGCUUCCAGAAAGGCUCUUCAAGAGCAAGCUUAAGCUCUUGCGGUCGCACUAGUGUGGAAUUCUCGGGUGUCAAGG
B9: ENSMUSG00000042529.392|Kcnj12 (ssRNA)
RNA: GGGAGUUCUACAGUCCGACGAUCGCUUCGAUAUCCGCAUGCUAGAUCAGUCCGACUUGAGUCCCUGCCCUGCCCUGGUUAUGCAGGCUGUACGACGCAGUGUGCAUCAGUCUGAGGAGUCUGGUGGUAAGUAAGCCUCUGCAGCAGACCCUGUCGGAGGCCAUGGGGGCGUGUGUGUGUGUGUGUGUGUGUGUGUGUGUGUGUGUGUGUGUGUGUGUGUGUGAACAUGUGUGAGGGUGUGGAGGUCCCAGGGUGUGUGUAUGUGAAUGUCAGUGGCUUGGGUGCUGUGUGGAGAGAGAGAGAGCUCUUGCGGUCGCACUAGUGUGGAAUUCUCGGGUGUCAAGG
B10: ENSMUSG00000042529.398|Kcnj12 (ssRNA)
RNA: GGGAGUUCUACAGUCCGACGAUCGCUUCGAUAUCCGCAUGCUAAUGCAGGCUGUACGACGCAGUGUGCAUCAGUCUGAGGAGUCUGGUGGUAAGUAAGCCUCUGCAGCAGACCCUGUCGGAGGCCAUGGGGGCGUGUGUGUGUGUGUGUGUGUGUGUGUGUGUGUGUGUGUGUGUGUGUGUGUGUGAACAUGUGUGAGGGUGUGGAGGUCCCAGGGUGUGUGUAUGUGAAUGUCAGUGGCUUGGGUGCUGUGUGGAGAGAGAGAGAGAGAGAGAGAGAGAGAGAGAGAGAGAGAGAGAGAGAGCUCUUGCGGUCGCACUAGUGUGGAAUUCUCGGGUGUCAAGG
B11: ENSMUSG00000042529.393|Kcnj12 (ssRNA)
RNA: GGGAGUUCUACAGUCCGACGAUCGCUUCGAUAUCCGCAUGCUAUCCGACUUGAGUCCCUGCCCUGCCCUGGUUAUGCAGGCUGUACGACGCAGUGUGCAUCAGUCUGAGGAGUCUGGUGGUAAGUAAGCCUCUGCAGCAGACCCUGUCGGAGGCCAUGGGGGCGUGUGUGUGUGUGUGUGUGUGUGUGUGUGUGUGUGUGUGUGUGUGUGUGUGUGAACAUGUGUGAGGGUGUGGAGGUCCCAGGGUGUGUGUAUGUGAAUGUCAGUGGCUUGGGUGCUGUGUGGAGAGAGAGAGAGAGAGAGCUCUUGCGGUCGCACUAGUGUGGAAUUCUCGGGUGUCAAGG

The full ranking holds about 9,900 sequences; the median of “r (bound/input frequency ratio)” is about 0.7, and the highest 2% start at about 6.5. Shown is part of a subset that was picked to be rich in the highest values.

TDP-43, sequence (Q13148 whole entry): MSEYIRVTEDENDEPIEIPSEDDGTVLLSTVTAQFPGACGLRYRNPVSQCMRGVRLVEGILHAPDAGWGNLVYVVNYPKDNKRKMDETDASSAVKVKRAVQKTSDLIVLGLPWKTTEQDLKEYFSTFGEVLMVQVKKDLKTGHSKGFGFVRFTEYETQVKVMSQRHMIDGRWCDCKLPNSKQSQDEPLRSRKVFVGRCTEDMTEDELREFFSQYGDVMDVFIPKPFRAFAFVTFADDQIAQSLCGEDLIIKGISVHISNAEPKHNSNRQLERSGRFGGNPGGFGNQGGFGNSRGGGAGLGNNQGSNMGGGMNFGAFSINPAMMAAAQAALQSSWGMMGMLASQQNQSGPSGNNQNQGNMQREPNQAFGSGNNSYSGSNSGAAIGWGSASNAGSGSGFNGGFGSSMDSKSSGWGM

This assay has as its target TDP-43 (Homo sapiens, UniProt Q13148 1-414). Description: RNA Bind-n-Seq with designed 260-mer pool; 25 mM Tris-HCl, 150 mM KCl, 3 mM MgCl2, BSA (printed 500 mg/mL), 20 units/mL SUPERase IN; pH not stated; 500 nM RNA pool, 1 h, 4 C; TDP-43 5, 50, 500 nM; high values mean tight binding. Conditions: protein: recombinant; tags: SBP (GST cleaved off with PreScission; pGEX-GST-SBP). The method in brief: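 Streptavidin beads captured recombinant SBP-tagged TDP-43 at 5, 50 or 500 nM, and the beads were incubated for 1 h at 4 °C with 500 nM of an in vitro-transcribed pool of 260-nt 3′ UTR oligos in 25 mM Tris-HCl, 150 mM KCl, 3 mM MgCl2, BSA and SUPERase IN. After washing, bound RNA was eluted with biotin, reverse transcribed, PCR-amplified and sequenced. Binding is reported as R, the mapped-read-normalized abundance of each oligo in the bound sample divided by its abundance in the input. Two independent protein batches served as duplicates.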
With B1, the binding signal was 0.487 R (bound/input frequency ratio).

Consider B2, for which the binding signal was 1.04 R (bound/input frequency ratio).

On to B3, for which the binding signal is 0.125 R (bound/input frequency ratio).

B4: the binding signal was 0.216 R (bound/input frequency ratio).

For B5, the binding signal was 0.086 R (bound/input frequency ratio).

For B6, the binding signal was 1.33 R (bound/input frequency ratio).

For the molecule B7, the binding signal is 0.253 R (bound/input frequency ratio).

For the molecule B8, the binding signal is 0.5 R (bound/input frequency ratio).

As to B9, the binding signal was 7.12 R (bound/input frequency ratio).

As to B10, the binding signal was 5.26 R (bound/input frequency ratio).

In the case of B11, the binding signal is 5.42 R (bound/input frequency ratio).

Source of the values: PMC12864922, “TDP-43 directly inhibits mRNA accumulation in neurites through modulation of mRNA stability”.
